According to PubChem BioAssay (NCI):
About 83,000 compounds went through this panel and 20% of them were active in at least one assay; those are over-represented in the sample as a whole.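 Plates (96-well) were seeded with cells, treated with compound at one concentration, and incubated for 48 hours before percent growth was determined.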 A number with no mark means an inactive call. Active and inactive are the calls of the source. The calls were made as follows: active = growth percent below 10; inactive = the rest.

Tests used:
Experiment in all cases: NCI-60 one-dose screen, 48 h (100 = growth as untreated, 0 = no growth, -100 = all killed)
Conditions in all cases: 10 µM unless noted
HCT-15 colon = tested on: HCT-15 colon
HT29 colon = tested on: HT29 colon
SNB-75 CNS = tested on: SNB-75 CNS
SNB-19 CNS = tested on: SNB-19 CNS
U251 CNS = tested on: U251 CNS
PC-3 prostate = tested on: PC-3 prostate
SK-MEL-5 melanoma = tested on: SK-MEL-5 melanoma
UACC-62 melanoma = tested on: UACC-62 melanoma
LOX IMVI melanoma = tested on: LOX IMVI melanoma
SK-MEL-28 melanoma = tested on: SK-MEL-28 melanoma
SK-MEL-2 melanoma = tested on: SK-MEL-2 melanoma
EKVX NSCLC = tested on: EKVX NSCLC
SN12C renal = tested on: SN12C renal
UO-31 renal = tested on: UO-31 renal
TK-10 renal = tested on: TK-10 renal
ACHN renal = tested on: ACHN renal
CAKI-1 renal = tested on: CAKI-1 renal
CCRF-CEM leukemia = tested on: CCRF-CEM leukemia
MOLT-4 leukemia = tested on: MOLT-4 leukemia
A498 renal = tested on: A498 renal

Row | Structure (SMILES) | growth (HCT-15 colon) | growth (HT29 colon) | growth (SNB-75 CNS) | growth (SNB-19 CNS) | growth (U251 CNS) | growth (PC-3 prostate) | growth (SK-MEL-5 melanoma) | growth (UACC-62 melanoma) | growth (LOX IMVI melanoma) | growth (SK-MEL-28 melanoma) | growth (SK-MEL-2 melanoma) | growth (EKVX NSCLC) | growth (SN12C renal) | growth (UO-31 renal) | growth (TK-10 renal) | growth (ACHN renal) | growth (CAKI-1 renal) | growth (CCRF-CEM leukemia) | growth (MOLT-4 leukemia) | growth (A498 renal)
1 | COc1cc(/C=C/C(=O)c2cnn(-c3cc(=O)[nH]c4ccc(Cl)cc34)c2C)cc(OC)c1OC | -40.2% (active) | -71.9% (active) | -11.4% (active) | -68.9% (active) | -65.7% (active) | -26.9% (active) | -88.9% (active) | -49.1% (active) | -60.8% (active) | -69.2% (active) | -80.6% (active) | -4.28% (active) | 0.0215% (active) | -72.6% (active) | 0.154% (active) | -35.4% (active) | -68.4% (active) | -16.7% (active) | -10.9% (active) | 
2 | COc1cc(/C=C/C(=O)c2cnn(-c3cc(=O)[nH]c4ccc(C)cc34)c2C)cc(OC)c1OC | -38.7% (active) | -67.3% (active) | 45.1% | 18.7% | -85% (active) | 5.99% (active) | -95.2% (active) | -71.9% (active) | -92% (active) | -77.2% (active) | -73.1% (active) | -9.39% (active) | 10.4% | -45.8% (active) | 37.8% | -8.39% (active) | 16.4% | -22.2% (active) | -8.06% (active) | 
3 | CN(C)c1nc(NCCNS(=O)(=O)c2ccc(C3=Nc4c(N)nc(N)nc4NC(c4ccc(C(F)(F)F)cc4)C3)cc2)nc(N2CCOCC2)n1 (configuration not stated) | 53.6% | 9.6% (active) | 46% | 49% | 26.6% | 24.2% | 25.5% | 51.5% | 0.0978% (active) | 57.4% | 21.8% | 38.3% | 48.1% | 74.1% | 68.9% |  | 37.1% | 21.8% | -5.12% (active) | 94.8%
4 | Fc1ccc(F)c(CNc2nc(SCCN3CCOCC3)nc3c2cnn3CC(Cl)c2ccc(Br)cc2)c1 (configuration not stated) | -17.6% (active) | -49.7% (active) | 56.3% | 42.2% | 26.7% | 25.2% | -12.9% (active) | -1.48% (active) | -7.7% (active) | 32.3% | 5.82% (active) | 45.1% | 28.9% | 9.3% (active) | 44.8% |  | 26.7% | 11.1% | -22.6% (active) | 64.8%
5 | O=C1Nc2cc(-c3ccc(NS(=O)(=O)c4ccc(C(F)(F)F)cc4)cc3)ccc2/C1=C/c1ccc[nH]1 | 15.8% | 12.2% | 18.6% | 69.9% | 41.1% | 31.2% | 42.7% | 30.5% | 46.1% | 47.4% | 22.5% | 19.5% | 4.64% (active) | 31.1% | 32.5% |  | 32.9% | 18.5% | 6.52% (active) | 28.9%
6 | C#CCN(C)CCCOc1ccc(N(CC)C(=O)c2cc(C(C)C)c(O)cc2O)cc1Cl | -52.8% (active) | 7.04% (active) | -1.15% (active) | 11.2% | 1.31% (active) | 12.6% | -95.9% (active) | -66% (active) | -95.4% (active) | 5.69% (active) | -57.9% (active) | -7.81% (active) | -52.1% (active) | 8.11% (active) | 11.1% | 11.6% | 9.89% (active) | 7.35% (active) | -33.6% (active) | 
7 | O=C(NC(=S)N1CCN(c2ncnc3c2cnn3-c2ccccc2)CC1)c1ccc(Br)cc1 | 58.3% | 86.4% | 7.89% (active) | 46.6% | 56.5% | 64.8% | 75% | 60.6% | 41.1% | 77.1% | 87.4% | 76.4% | 48.4% | 70.7% | 127% | 69.2% | 47.8% | 81.2% | 81.5% | 
8 | O=C(NNC(=O)c1ccc(OCc2nc3ccc(Cl)cc3[nH]2)cc1)Nc1ccc(Cl)c(C(F)(F)F)c1 | 97.6% | 68.2% | 59.8% | 61.1% | 30.7% | 33.3% | 70.4% | 61.4% | 48.2% | 52.8% | 109% | 69.6% | 64.9% | 82.8% | 116% |  | 81% | 48.9% | 60.6% | 154%
